Where a chain is given by its changes, count along the chain named.

Common to all, as to assay: PBM; 200 nM protein, PBS
Conditions in all cases: dsDNA, one strand shown

Experiment [1] addresses HOXB9 (Homo sapiens, UniProt P17482 171-250, T197M).
Experiment [2] addresses HOXC9 (Homo sapiens, UniProt P31274 178-260, K195R).
Experiment [3] addresses T1, VENTX (Homo sapiens, UniProt O95231 78-163).
T1 sequence: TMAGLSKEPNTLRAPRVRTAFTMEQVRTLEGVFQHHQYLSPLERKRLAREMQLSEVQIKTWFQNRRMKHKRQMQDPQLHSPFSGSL

Experiment [4] concerns the target T2, PAX4 (Homo sapiens, UniProt O43316 9-242, R200K).
T2 sequence: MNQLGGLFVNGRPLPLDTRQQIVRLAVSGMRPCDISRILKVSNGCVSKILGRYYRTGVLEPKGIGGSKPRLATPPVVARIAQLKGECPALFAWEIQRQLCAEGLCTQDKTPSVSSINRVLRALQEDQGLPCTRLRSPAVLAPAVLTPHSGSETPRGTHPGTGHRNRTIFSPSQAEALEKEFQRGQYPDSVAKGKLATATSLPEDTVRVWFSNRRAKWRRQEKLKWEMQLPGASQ

The target in experiment [5] is T3, VENTX (Homo sapiens, UniProt O95231 78-163, Y115F).
T3 sequence: T1 sequence with Y38F

For experiment [6], the target named is T4, PAX4 (Homo sapiens, UniProt O43316 9-242).
T4 sequence: T2 sequence with K192R

Experiment [7] deals with HOXB9 (Homo sapiens, UniProt P17482 171-250).
Experiment [8] concerns the target T5, PAX4 (Homo sapiens, UniProt O43316 9-242, R200Q).
T5 sequence: T2 sequence with K192Q

Experiment [9] addresses HOXC9 (Homo sapiens, UniProt P31274 178-260, R193K).
In experiment [10] the target is T6, PAX4 (Homo sapiens, UniProt O43316 9-242, F177V).
T6 sequence: T2 sequence with F169V, K192R

Experiment [11] concerns the target HOXC10 (Homo sapiens, UniProt Q9NYD6 254-340, K271E).
Experiment [12] addresses T7, PAX4 (Homo sapiens, UniProt O43316 9-242, F177Y).
T7 sequence: T2 sequence with F169Y, K192R

Experiment [13] deals with VAX1 (Homo sapiens, UniProt Q5SQQ9 86-172).
The target in experiment [14] is HOXB9 (Homo sapiens, UniProt P17482 171-250, R186Q).
In experiment [15] the target is HOXC9 (Homo sapiens, UniProt P31274 178-260, R222W).
In experiment [16] the target is T8, PAX4 (Homo sapiens, UniProt O43316 9-242, R227W).
T8 sequence: T2 sequence with K192R, R219W

For experiment [17], the target named is HOXA2 (Homo sapiens, UniProt O43364 129-215, Y150S).
Experiment [18] has as its target HOXA2 (Homo sapiens, UniProt O43364 129-215).

HOXB9 (Homo sapiens, UniProt P17482 171-250), sequence (P17482 171-250): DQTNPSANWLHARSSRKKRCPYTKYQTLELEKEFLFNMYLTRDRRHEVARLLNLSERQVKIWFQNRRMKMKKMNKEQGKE
HOXA2 (Homo sapiens, UniProt O43364 129-215, Y150S), sequence (O43364 129-215 Y150S): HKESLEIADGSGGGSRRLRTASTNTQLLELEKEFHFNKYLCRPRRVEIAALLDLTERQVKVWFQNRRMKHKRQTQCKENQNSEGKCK
VAX1, sequence (Q5SQQ9 86-172): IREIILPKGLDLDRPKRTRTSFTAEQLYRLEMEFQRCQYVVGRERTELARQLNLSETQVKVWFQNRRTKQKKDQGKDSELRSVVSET
HOXC9 (Homo sapiens, UniProt P31274 178-260, R222W), sequence (P31274 178-260 R222W): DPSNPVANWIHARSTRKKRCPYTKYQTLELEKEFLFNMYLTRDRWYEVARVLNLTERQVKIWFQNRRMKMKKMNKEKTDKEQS
HOXC10, sequence (Q9NYD6 254-340 K271E): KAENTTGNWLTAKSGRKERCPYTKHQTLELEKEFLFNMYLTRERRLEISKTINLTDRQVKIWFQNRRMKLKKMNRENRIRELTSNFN
HOXB9 (Homo sapiens, UniProt P17482 171-250, R186Q), sequence (P17482 171-250 R186Q): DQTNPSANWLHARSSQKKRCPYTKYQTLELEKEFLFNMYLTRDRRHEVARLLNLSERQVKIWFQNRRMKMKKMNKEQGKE
HOXA2 (Homo sapiens, UniProt O43364 129-215), sequence (O43364 129-215): as the sequence (O43364 129-215 Y150S) above, with S22Y counted along it
HOXC9 (Homo sapiens, UniProt P31274 178-260, R193K), sequence (P31274 178-260 R193K): as the sequence (P31274 178-260 R222W) above, with R16K, W45R counted along it
HOXC9 (Homo sapiens, UniProt P31274 178-260, K195R), sequence (P31274 178-260 K195R): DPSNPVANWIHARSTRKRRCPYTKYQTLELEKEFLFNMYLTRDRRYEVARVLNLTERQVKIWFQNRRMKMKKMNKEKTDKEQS
HOXB9 (Homo sapiens, UniProt P17482 171-250, T197M), sequence (P17482 171-250 T197M): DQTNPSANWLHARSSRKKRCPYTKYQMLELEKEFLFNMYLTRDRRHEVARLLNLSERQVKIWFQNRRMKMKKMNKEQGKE

As to AGTAATTA, the binding signal in experiment [1] was 10.6 upbm affinity estimate (log intensity, higher = more binding, comparable within an allelic series); in experiment [2] it was 13.1 upbm affinity estimate (log intensity, higher = more binding, comparable within an allelic series); in experiment [3], 13 upbm affinity estimate (log intensity, higher = more binding, comparable within an allelic series); in experiment [4] it was 11.9 upbm affinity estimate (log intensity, higher = more binding, comparable within an allelic series); in experiment [5], 12.6 upbm affinity estimate (log intensity, higher = more binding, comparable within an allelic series); in experiment [6], 12.5 upbm affinity estimate (log intensity, higher = more binding, comparable within an allelic series). In addition, the binding signal in experiment [7] was 12.3 upbm affinity estimate (log intensity, higher = more binding, comparable within an allelic series); in experiment [8], 12.3 upbm affinity estimate (log intensity, higher = more binding, comparable within an allelic series); in [9], 13 upbm affinity estimate (log intensity, higher = more binding, comparable within an allelic series); in experiment [10] it was 10.7 upbm affinity estimate (log intensity, higher = more binding, comparable within an allelic series); in experiment [11] it was 12.5 upbm affinity estimate (log intensity, higher = more binding, comparable within an allelic series); in [12], 11.1 upbm affinity estimate (log intensity, higher = more binding, comparable within an allelic series). Further, the binding signal in [13] was 13.8 upbm affinity estimate (log intensity, higher = more binding, comparable within an allelic series); in experiment [14], 12.1 upbm affinity estimate (log intensity, higher = more binding, comparable within an allelic series); in experiment [15] it was 11.1 upbm affinity estimate (log intensity, higher = more binding, comparable within an allelic series); in experiment [16] it was 11.1 upbm affinity estimate (log intensity, higher = more binding, comparable within an allelic series); in experiment [17] it was 11.1 upbm affinity estimate (log intensity, higher = more binding, comparable within an allelic series); in experiment [18], 13.3 upbm affinity estimate (log intensity, higher = more binding, comparable within an allelic series).

For the sequence ATTAATGA, the binding signal in experiment [1] is 10.4 upbm affinity estimate (log intensity, higher = more binding, comparable within an allelic series); in experiment [2] it was 13 upbm affinity estimate (log intensity, higher = more binding, comparable within an allelic series); in experiment [3] it was 12.8 upbm affinity estimate (log intensity, higher = more binding, comparable within an allelic series); in experiment [4] it was 11.8 upbm affinity estimate (log intensity, higher = more binding, comparable within an allelic series); in experiment [5] it was 12.1 upbm affinity estimate (log intensity, higher = more binding, comparable within an allelic series); in experiment [6], 12.3 upbm affinity estimate (log intensity, higher = more binding, comparable within an allelic series). Also, the binding signal in experiment [7] was 12.2 upbm affinity estimate (log intensity, higher = more binding, comparable within an allelic series); in experiment [8] it was 12.1 upbm affinity estimate (log intensity, higher = more binding, comparable within an allelic series); in [9], 12.9 upbm affinity estimate (log intensity, higher = more binding, comparable within an allelic series); in experiment [10], 10.6 upbm affinity estimate (log intensity, higher = more binding, comparable within an allelic series); in experiment [11] it was 12.3 upbm affinity estimate (log intensity, higher = more binding, comparable within an allelic series); in [12], 11.1 upbm affinity estimate (log intensity, higher = more binding, comparable within an allelic series). In addition, the binding signal is 13.4 upbm affinity estimate (log intensity, higher = more binding, comparable within an allelic series) in experiment [13]; 11.9 upbm affinity estimate (log intensity, higher = more binding, comparable within an allelic series) in experiment [14]; 11.2 upbm affinity estimate (log intensity, higher = more binding, comparable within an allelic series) in experiment [15]; 11 upbm affinity estimate (log intensity, higher = more binding, comparable within an allelic series) in experiment [16]; 11 upbm affinity estimate (log intensity, higher = more binding, comparable within an allelic series) in experiment [17]; 12.9 upbm affinity estimate (log intensity, higher = more binding, comparable within an allelic series) in experiment [18].

Take TTAATTAA: the binding signal is 10.4 upbm affinity estimate (log intensity, higher = more binding, comparable within an allelic series) in [1]; 12.9 upbm affinity estimate (log intensity, higher = more binding, comparable within an allelic series) in [2]; 12.8 upbm affinity estimate (log intensity, higher = more binding, comparable within an allelic series) in [3]; 12.1 upbm affinity estimate (log intensity, higher = more binding, comparable within an allelic series) in experiment [4]; 12.1 upbm affinity estimate (log intensity, higher = more binding, comparable within an allelic series) in experiment [5]; 12.6 upbm affinity estimate (log intensity, higher = more binding, comparable within an allelic series) in [6]. The binding signal is 12.3 upbm affinity estimate (log intensity, higher = more binding, comparable within an allelic series) in [7]; 12.6 upbm affinity estimate (log intensity, higher = more binding, comparable within an allelic series) in experiment [8]; 12.7 upbm affinity estimate (log intensity, higher = more binding, comparable within an allelic series) in experiment [9]; 11.2 upbm affinity estimate (log intensity, higher = more binding, comparable within an allelic series) in experiment [10]; 12.3 upbm affinity estimate (log intensity, higher = more binding, comparable within an allelic series) in experiment [11]; 11.6 upbm affinity estimate (log intensity, higher = more binding, comparable within an allelic series) in experiment [12]. Also, the binding signal in experiment [13] was 13.6 upbm affinity estimate (log intensity, higher = more binding, comparable within an allelic series); in experiment [14] it was 12 upbm affinity estimate (log intensity, higher = more binding, comparable within an allelic series); in experiment [15] it was 11.5 upbm affinity estimate (log intensity, higher = more binding, comparable within an allelic series); in experiment [16], 11.4 upbm affinity estimate (log intensity, higher = more binding, comparable within an allelic series); in [17] it was 10.8 upbm affinity estimate (log intensity, higher = more binding, comparable within an allelic series); in experiment [18], 13.1 upbm affinity estimate (log intensity, higher = more binding, comparable within an allelic series).

The values are drawn from publication PMC11006913.
